Test results reported in PubChem BioAssay AID1159580 (chemical genetic matrix, 2015).
Out of some 5,500 compounds screened, about 2,000 (36%) were called active. About 18% were inconclusive and are not listed. Cut-off read from the data, not from the text of the source: active = normalized growth mostly below about 0.91 (no sharp cut-off); inconclusive = no clear call, values can overlap the other calls; inactive = mostly above about 0.92. The list shows a part of the results.

Test: chemical genetic growth profiling, strain panel (AID 1159580);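 note: tested at 20 µM; growth read once vehicle control cultures reached saturation at 30 °C; 1 = growth at the plate median or of vehicle wells; lower values mean less growth of the strain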
Conditions: growth OD

Measured: normalized growth

N[C@@H](C(=O)O)[C@@H](O)[C@H](O)[C@H](O)CO
inactive: S. cerevisiae deletion strains, locus YJR066W, strain TOR1, stronger effect = lower value 0.985 | S. cerevisiae deletion strains, locus YJR075W, strain HOC1, stronger effect = lower value 1.02 | S. cerevisiae deletion strains, locus YKL009W, strain mrt4, stronger effect = lower value 1 | S. cerevisiae deletion strains, locus YKL068W, stronger effect = lower value 1.01 | S. cerevisiae deletion strains, locus YKL085W, strain MDH1 (second series), stronger effect = lower value 1.02 | S. cerevisiae deletion strains, locus YKL085W, strain MDH1, stronger effect = lower value 1.02 | S. cerevisiae deletion strains, locus YKL160W, strain elf1, stronger effect = lower value 1.03 | S. cerevisiae deletion strains, locus YKL190W, strain CNB1, stronger effect = lower value 1.01 | S. cerevisiae deletion strains, locus YKR001C, strain vps1, stronger effect = lower value 1.04 | S. cerevisiae deletion strains, locus YKR026C, strain gcn3, stronger effect = lower value 1.04 | S. cerevisiae deletion strains, locus YKR091W, strain srl3, stronger effect = lower value 1.02 | S. cerevisiae deletion strains, locus YLL001W, strain dnm1, stronger effect = lower value 1.03 | S. cerevisiae deletion strains, locus YLL026W, stronger effect = lower value 1.03 | S. cerevisiae deletion strains, locus YLL041C, strain sdh2, stronger effect = lower value 1.02 | S. cerevisiae deletion strains, locus YLR027C, strain aat2, stronger effect = lower value 1.02 | S. cerevisiae deletion strains, locus YLR039C, strain RIC1, stronger effect = lower value 1.1 | S. cerevisiae deletion strains, locus YLR058C, strain SHM2, stronger effect = lower value 1.01 | S. cerevisiae deletion strains, locus YLR102C, strain apc9, stronger effect = lower value 1.01 | S. cerevisiae deletion strains, locus YLR113W, strain HOG1, stronger effect = lower value 1.07 | S. cerevisiae deletion strains, locus YLR221C, strain rsa3, stronger effect = lower value 1.03 | S. cerevisiae deletion strains, locus YLR258W, strain gsy2, stronger effect = lower value 1.01 | S. cerevisiae deletion strains, locus YLR262C, strain YPT6 (second series), stronger effect = lower value 1.06 | S. cerevisiae deletion strains, locus YLR262C, strain YPT6, stronger effect = lower value 1.14 | S. cerevisiae deletion strains, locus YLR268W, strain sec22, stronger effect = lower value 1.04 | S. cerevisiae deletion strains, locus YLR320W, strain mms22, stronger effect = lower value 1.03 | S. cerevisiae deletion strains, locus YLR330W, strain CHS5, stronger effect = lower value 1.01 | S. cerevisiae deletion strains, locus YLR342W, strain FKS1 (second series), stronger effect = lower value 1.01 | S. cerevisiae deletion strains, locus YLR342W, strain FKS1, stronger effect = lower value 1.03 | S. cerevisiae deletion strains, locus YLR357W, strain rsc2, stronger effect = lower value 1.04 | S. cerevisiae deletion strains, locus YLR370C, strain arc18, stronger effect = lower value 1.02 | S. cerevisiae deletion strains, locus YLR371W, strain rom2, stronger effect = lower value 1.02 | S. cerevisiae deletion strains, locus YLR384C, strain iki3, stronger effect = lower value 1.02 | S. cerevisiae deletion strains, locus YLR418C, strain cdc73, stronger effect = lower value 1.01 | S. cerevisiae deletion strains, locus YML016C, strain PPZ1, stronger effect = lower value 1.01 | S. cerevisiae deletion strains, locus YML032C, strain rad52, stronger effect = lower value 0.989 | S. cerevisiae deletion strains, locus YML120C, strain ndi1, stronger effect = lower value 1.03 | S. cerevisiae deletion strains, locus YML124C, strain tub3, stronger effect = lower value 1.02 | S. cerevisiae deletion strains, locus YMR058W, strain fet3, stronger effect = lower value 1.03 | S. cerevisiae deletion strains, locus YMR078C, strain ctf18, stronger effect = lower value 1.03 | S. cerevisiae deletion strains, locus YMR125W, strain sto1, stronger effect = lower value 1.02 | S. cerevisiae deletion strains, locus YMR129W, stronger effect = lower value 1.03 | S. cerevisiae deletion strains, locus YMR205C, strain PFK2, stronger effect = lower value 1.03 | S. cerevisiae deletion strains, locus YMR223W, strain ubp8, stronger effect = lower value 1.01 | S. cerevisiae deletion strains, locus YMR231W, strain pep5, stronger effect = lower value 1 | S. cerevisiae deletion strains, locus YMR307W, strain GAS1, stronger effect = lower value 0.992 | S. cerevisiae deletion strains, locus YNL067W, strain RPL9B, stronger effect = lower value 1.01 | S. cerevisiae deletion strains, locus YNL071W, strain lat1, stronger effect = lower value 1.03 | S. cerevisiae deletion strains, locus YNL153C, strain GIM3, stronger effect = lower value 1.01 | S. cerevisiae deletion strains, locus YNL183C, strain NPR1, stronger effect = lower value 0.989 | S. cerevisiae deletion strains, locus YNL209W, strain ssb2, stronger effect = lower value 1.02 | S. cerevisiae deletion strains, locus YNL233W, strain BNI4, stronger effect = lower value 1.02 | S. cerevisiae deletion strains, locus YNL248C, strain rpa49, stronger effect = lower value 1.04 | S. cerevisiae deletion strains, locus YNL250W, strain rad50, stronger effect = lower value 1.03 | S. cerevisiae deletion strains, locus YNL271C, strain bni1, stronger effect = lower value 1.03 | S. cerevisiae deletion strains, locus YNL298W, strain CLA4, stronger effect = lower value 1.02 | S. cerevisiae deletion strains, locus YNL307C, strain MCK1, stronger effect = lower value 1.02 | S. cerevisiae deletion strains, locus YNL322C, strain KRE1 (second series), stronger effect = lower value 1.03 | S. cerevisiae deletion strains, locus YNR049C, strain mso1, stronger effect = lower value 1.04 | S. cerevisiae deletion strains, locus YNR052C, strain pop2, stronger effect = lower value 1.01 | S. cerevisiae deletion strains, locus YOL006C, strain TOP1, stronger effect = lower value 1.06 | S. cerevisiae deletion strains, locus YOL012C, strain htz1 0.92 | S. cerevisiae deletion strains, locus YOL147C, strain pex11, stronger effect = lower value 1.01 | S. cerevisiae deletion strains, locus YOR001W, strain rrp6, stronger effect = lower value 1.05 | S. cerevisiae deletion strains, locus YOR061W, strain CKA2, stronger effect = lower value 1.02 | S. cerevisiae deletion strains, locus YOR069W, strain VPS5, stronger effect = lower value 1.01 | S. cerevisiae deletion strains, locus YOR070C, strain gyp1, stronger effect = lower value 1.02 | S. cerevisiae deletion strains, locus YOR080W, strain dia2, stronger effect = lower value 1.04 | S. cerevisiae deletion strains, locus YOR083W, strain WHI5, stronger effect = lower value 1.02 | S. cerevisiae deletion strains, locus YOR106W, strain vam3, stronger effect = lower value 1.07 | S. cerevisiae deletion strains, locus YOR136W, strain idh2, stronger effect = lower value 1.02 | S. cerevisiae deletion strains, locus YOR144C, strain elg1, stronger effect = lower value 1.01 | S. cerevisiae deletion strains, locus YOR184W, strain ser1, stronger effect = lower value 1.03 | S. cerevisiae deletion strains, locus YOR231W, strain MKK1, stronger effect = lower value 1.08 | S. cerevisiae deletion strains, locus YOR265W, strain rbl2, stronger effect = lower value 1.02 | S. cerevisiae deletion strains, locus YOR270C, strain vph1, stronger effect = lower value 1.12 | S. cerevisiae deletion strains, locus YOR290C, strain snf2, stronger effect = lower value 1.02 | S. cerevisiae deletion strains, locus YOR316C, strain cot1, stronger effect = lower value 1.02 | S. cerevisiae deletion strains, locus YPL051W, strain arl3, stronger effect = lower value 1.02 | S. cerevisiae deletion strains, locus YPL055C, strain LGE1, stronger effect = lower value 1.02 | S. cerevisiae deletion strains, locus YPL078C, strain atp4, stronger effect = lower value 1.01 | S. cerevisiae deletion strains, locus YPL106C, strain sse1, stronger effect = lower value 1.01 | S. cerevisiae deletion strains, locus YPL240C, strain hsp82, stronger effect = lower value 1.02 | S. cerevisiae deletion strains, locus YPL256C, strain CLN2, stronger effect = lower value 1.03 | S. cerevisiae deletion strains, locus YPR119W, strain clb2, stronger effect = lower value 1.02 | S. cerevisiae deletion strains, locus YPR141C, strain kar3, stronger effect = lower value 1.02 | S. cerevisiae deletion strains, locus YPR163C, strain tif3, stronger effect = lower value 1.03 | S. cerevisiae deletion strains, locus YPR167C, strain met16, stronger effect = lower value 1.02 | S. cerevisiae deletion strains, strain wtn01, stronger effect = lower value 1.05 | S. cerevisiae strains, strain wild type, stronger effect = lower value 1.01
